Records with an inconclusive call do not appear. Calls of active or inactive are those of the source. The call rests on the fitted dose curve; in most records, active means well fitted inhibition curve with a large enough effect; inconclusive means small, poorly fitted or top-dose-only effect; inactive means flat fitted curve, though single readings scatter.
The compounds below were run against Ferritin light chain (Equus caballus) (UniProt P02791) (assay: Confirmation Assay for Identification of Novel General Anesthetics). Conditions: apoferritin 1-aminoanthracene fluorescence displacement.
Ferritin light chain (Equus caballus), sequence (P02791 2-175 limits assumed): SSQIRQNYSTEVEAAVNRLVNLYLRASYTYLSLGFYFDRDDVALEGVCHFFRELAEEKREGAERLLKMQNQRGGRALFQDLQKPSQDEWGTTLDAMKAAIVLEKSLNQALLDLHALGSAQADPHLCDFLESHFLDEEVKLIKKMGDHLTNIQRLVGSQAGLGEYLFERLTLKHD
Outline: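 Horse apoferritin (10 uM) pre-loaded with 1-AMA (50% saturated, PBS) exposed to compounds 10 min at room temperature; loss of 1-AMA fluorescence (380/535 nm) scaled between free and bound ligand, curves fitted with Hill equation.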
Further: nearly all actives have a fitted effect of over 40% in size.
Potency means the concentration at half of the fitted maximal effect.

Potency, active:
CC(NC(=O)COC(=O)C1=COCCO1)C12CC3CC(CC(C3)C1)C2 (centres undefined) 14.1 µM
Cc1ccc(-c2ccc(=O)n(CC(=O)NCCc3ccccc3)n2)cc1 6.31 µM
Cc1ccc(NCc2ccccc2)cc1 10 µM
Cc1ccc(CC(=O)OCC(=O)NC2CCCC(C)C2C)cc1C (centres undefined) 28.2 µM
O=C(Nc1nccs1)c1csc2c1CCCC2 8.91 µM
COc1ccc(CNC(=O)COC(=O)CCC2CCCCC2)cc1 15.8 µM
Cc1cc(C)cc(Oc2ccccc2CO)c1 14.1 µM
CC(C)CCOc1ccc(C2N=C(N)Nc3nc4ccccc4n32)cc1 (centres undefined) 12.6 µM
O=C(COC(=O)CCc1ccccc1)NC12CC3CC(CC(C3)C1)C2 8.91 µM
Cc1ccccc1Cn1c(C)cc(C)c(C#N)c1=O 15.8 µM
COc1ccc(/C=N/NC(=O)CC(=O)NC2CCCCC2)cc1 6.31 µM
CCN(C(=O)c1ccco1)C1C2CC3CC(C2)CC1C3 (centres undefined) 14.1 µM
O=C1c2ccsc2SCCN1Cc1ccccc1Cl 14.1 µM
Cc1ccc(NCc2ccccc2O)c(C)c1 12.6 µM
O=C(NC1CCCCCC1)c1nnc(Cc2ccc(Cl)cc2)o1 15.8 µM
COc1cccc(NC(=O)Nc2nc(SC(C)(C)C)ns2)c1 10 µM
Cc1ccc(NCc2cccnc2)c(Br)c1 8.91 µM
Cc1cc(C(F)(F)F)n(-c2ccc(N)cc2)n1 17.8 µM
O=C(Oc1cccc(O)c1)C1CCCCC1 11.2 µM
CC(C)(C)CC(=O)Nc1ccc(Nc2ccccc2)cc1 17.8 µM
Cc1ccc(NC(=O)c2ccccc2)cc1OC(=O)c1ccccc1 28.2 µM
Cc1ccc(CCC(=O)Nc2cc(Cl)ccc2Cl)o1 7.94 µM
CCc1ccc(CNC(=O)Cn2nc(-c3ccccc3)ccc2=O)cc1 10 µM
c1cnc(NC2C3CC4CC(C3)CC2C4)nc1 (centres undefined) 6.31 µM
Nc1nc(-c2ccc3c(c2)CCCC3)cs1 28.2 µM
O=C1CC(C2CCCO2)C(=O)N1c1cccc(Cl)c1 (centres undefined) 14.1 µM
NC(=O)Nc1ccc(Oc2ncc(C(F)(F)F)cc2Cl)cc1 7.08 µM
COc1cccc(C(=O)COC(=O)CCC(=O)c2ccccc2)c1 7.94 µM
Cc1cc(OCC(=O)N(C)C2CCCCC2)cc(C)c1Cl 35.5 µM
CC1CCCCC1NC(=O)COC(=O)COc1ccccc1Cl (centres undefined) 17.8 µM
O=C(NC1CCCCCC1)C(=S)NCc1ccccc1 11.2 µM
Nc1nnc(SCC(=O)NC23CC4CC(CC(C4)C2)C3)s1 7.94 µM
Cc1ncsc1CCOC(=O)C12CC3CC(CC(C3)C1)C2 15.8 µM
COc1ccc(C2=Nn3c(nnc3-c3ccc(OC)cc3)SC2)cc1 22.4 µM
Clc1ccc(CNc2ccccn2)cc1 15.8 µM
O=S(=O)(Nc1cnc2ccccc2c1)N1CCCCCC1 28.2 µM
O=C(NC12CC3CC(CC(C3)C1)C2)c1ccco1 14.1 µM
CCC(CC)C(=O)Nc1ccc(Cl)c(Cl)c1 14.1 µM
CC1(C)CC(=O)c2c(Cc3ccccc3)noc2C1 14.1 µM
